Source: the supplement of paper PMC9177965
Where “and” joins values, the source holds several entries; their conditions need not be identical. Equal entries are not always repeated.

System: HT29 RNF43 G659fs (RNF43 659mut, CRISPR-edited)
Test: cell viability activity relative to DMSO (negative = inhibition); higher = more viable cells (less growth inhibition)
Details: 5 µM; 96 h
Description: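 Broad Repurposing Library primary screen at a single dose of 5 uM. HT29 sg-Ctrl and HT29 RNF43 G659fs CRISPR-edited isogenic cells were seeded at 2500 cells/well in 384-well plates in duplicate and treated for 96 h. Viability was read by CellTiter-Glo and reported as % activity relative to DMSO, with MG132 as the positive control (negative = growth inhibition).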

Compound	cell viability activity
CCN(CC)CCO[C@H]1CC[C@@]2(C)C(=CC[C@@H]3[C@@H]2CC[C@]2(C)C(=O)CC[C@@H]32)C1	-67.5%
Clc1cccc(SC2CCNCC2)n1	-56.2%
COc1cc2c(c(OC)c1OC)-c1ccc(OC)c(=O)cc1[C@@H](NC(C)=O)CC2	-55.9% and -56.4%
CC(=O)O[C@H]1C[C@H](O[C@H]2[C@@H](O)C[C@H](O[C@H]3[C@@H](O)C[C@H](O[C@H]4CC[C@@]5(C)[C@H](CC[C@@H]6[C@@H]5C[C@@H](O)[C@]5(C)[C@@H](C7=CC(=O)OC7)CC[C@]65O)C4)O[C@@H]3C)O[C@@H]2C)O[C@H](C)[C@H]1O[C@@H]1O[C@H](CO)[C@@H](O)[C@H](O)[C@H]1O	-89.7%
Oc1cccc2cccnc12	-48.9%
Cc1sc2c(c1C)C(c1ccc(Cl)cc1)=N[C@@H](CC(=O)OC(C)(C)C)c1nnc(C)n1-2	-60.2%
CC(=O)O[C@@]12CO[C@@H]1C[C@H](O)[C@@]1(C)C(=O)[C@H](O)C3=C(C)[C@@H](O)C[C@@](O)([C@@H](OC(=O)c4ccccc4)[C@H]21)C3(C)C	-37.1%
C/C(=C\c1csc(C)n1)[C@@H]1C[C@@H]2O[C@]2(C)CCC[C@H](C)[C@H](O)[C@@H](C)C(=O)C(C)(C)[C@@H](O)CC(=O)O1	-51.7%
C[C@]12CC[C@H](O)C[C@H]1CC[C@@H]1[C@@H]2C[C@@H](O)[C@]2(C)[C@@H](C3=CC(=O)OC3)CC[C@]12O	-78.8%
COC(=O)C[C@](O)(CCC(C)(C)O)C(=O)O[C@@H]1C(OC)=C[C@]23CCCN2CCc2cc4c(cc2[C@H]13)OCO4	-89.5%
O=C1C=C2C=C[C@@H]3C[C@@]2(O1)[C@H]1CCCCN31	-29.8%
CO[C@H]1C[C@H](O[C@H]2CC[C@@]3(C)[C@H](CC[C@@H]4[C@@H]3CC[C@]3(C)[C@@H](C5=CC(=O)OC5)[C@@H](OC(C)=O)C[C@]43O)C2)O[C@@H](C)[C@@H]1O	-84.3%
O=C1/C(=C/c2ccccc2)C[C@@]2(O)C3Cc4ccc(O)c5c4[C@@]2(CCN3CC2CC2)[C@H]1O5	-81.4%
